Experimental data taken from the supplement of paper PMC12067093, “Discovery and optimisation of a covalent ligand for TRIM25 and its application to targeted protein ubiquitination” (Chemical Science, 2025).
The full data set covers some 21,000 targets. This sample favours those with the largest changes.

Compound: CC1Cc2ccccc2N1C(=O)C1CCCN(C1)C(=O)CCl (mixture of isomers) [TRIM25 ligand 11 (diastereomer mixture)]
Assay: probe-labelled cysteine peptide fold change vs DMSO (competition) (log2 fold change); higher = less target engagement (more negative = stronger competition)
Details: THP-1, incubation time: 4 h
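Further: competitive chemoproteomic profiling in live THP-1 cells with an iodoacetamide desthiobiotin (IA-DTB) probe, comparing probe-labelled peptide intensities in compound-treated cells against DMSO-treated controls.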

Chain of UniProt P84095 (P84095 whole entry, looked up): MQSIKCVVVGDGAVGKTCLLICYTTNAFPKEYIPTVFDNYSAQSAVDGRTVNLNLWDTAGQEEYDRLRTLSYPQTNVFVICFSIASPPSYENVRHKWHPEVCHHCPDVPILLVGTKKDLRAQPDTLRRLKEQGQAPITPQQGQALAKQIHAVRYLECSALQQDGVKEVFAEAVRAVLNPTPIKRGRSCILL
Chain of UniProt P62834 (P62834 whole entry, looked up): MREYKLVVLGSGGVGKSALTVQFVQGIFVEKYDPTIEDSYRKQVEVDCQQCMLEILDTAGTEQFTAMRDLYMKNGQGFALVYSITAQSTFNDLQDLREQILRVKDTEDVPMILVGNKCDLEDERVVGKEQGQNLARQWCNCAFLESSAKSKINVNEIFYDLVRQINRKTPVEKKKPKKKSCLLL
Chain of UniProt Q86YV0 (Q86YV0 whole entry, looked up): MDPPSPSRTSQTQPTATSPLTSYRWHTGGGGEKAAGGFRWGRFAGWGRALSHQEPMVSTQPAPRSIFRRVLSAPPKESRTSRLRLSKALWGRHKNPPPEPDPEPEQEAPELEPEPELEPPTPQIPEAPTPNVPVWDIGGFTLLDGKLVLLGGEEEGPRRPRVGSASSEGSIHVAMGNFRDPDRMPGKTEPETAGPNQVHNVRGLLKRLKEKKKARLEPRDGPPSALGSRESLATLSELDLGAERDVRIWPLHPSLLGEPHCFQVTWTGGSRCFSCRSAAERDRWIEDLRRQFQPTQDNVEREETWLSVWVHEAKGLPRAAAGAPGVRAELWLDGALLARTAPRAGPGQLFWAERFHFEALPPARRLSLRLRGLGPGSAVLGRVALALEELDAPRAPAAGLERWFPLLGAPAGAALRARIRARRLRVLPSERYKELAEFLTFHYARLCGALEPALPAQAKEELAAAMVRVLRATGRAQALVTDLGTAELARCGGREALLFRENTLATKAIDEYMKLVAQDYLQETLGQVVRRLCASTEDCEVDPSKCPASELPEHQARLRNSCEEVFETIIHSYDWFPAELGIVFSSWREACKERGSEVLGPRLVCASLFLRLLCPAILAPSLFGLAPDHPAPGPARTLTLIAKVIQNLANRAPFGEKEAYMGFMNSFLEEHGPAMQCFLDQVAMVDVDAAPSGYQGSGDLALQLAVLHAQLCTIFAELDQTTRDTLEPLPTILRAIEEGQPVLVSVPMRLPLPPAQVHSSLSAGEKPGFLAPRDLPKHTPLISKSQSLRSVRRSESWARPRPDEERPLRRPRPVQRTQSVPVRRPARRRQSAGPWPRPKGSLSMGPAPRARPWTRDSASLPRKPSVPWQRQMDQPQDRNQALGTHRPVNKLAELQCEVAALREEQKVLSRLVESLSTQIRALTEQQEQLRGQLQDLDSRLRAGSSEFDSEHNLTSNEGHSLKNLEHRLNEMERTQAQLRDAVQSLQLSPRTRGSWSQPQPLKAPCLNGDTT
Chain of UniProt Q9H6Z4 (Q9H6Z4 whole entry, looked up): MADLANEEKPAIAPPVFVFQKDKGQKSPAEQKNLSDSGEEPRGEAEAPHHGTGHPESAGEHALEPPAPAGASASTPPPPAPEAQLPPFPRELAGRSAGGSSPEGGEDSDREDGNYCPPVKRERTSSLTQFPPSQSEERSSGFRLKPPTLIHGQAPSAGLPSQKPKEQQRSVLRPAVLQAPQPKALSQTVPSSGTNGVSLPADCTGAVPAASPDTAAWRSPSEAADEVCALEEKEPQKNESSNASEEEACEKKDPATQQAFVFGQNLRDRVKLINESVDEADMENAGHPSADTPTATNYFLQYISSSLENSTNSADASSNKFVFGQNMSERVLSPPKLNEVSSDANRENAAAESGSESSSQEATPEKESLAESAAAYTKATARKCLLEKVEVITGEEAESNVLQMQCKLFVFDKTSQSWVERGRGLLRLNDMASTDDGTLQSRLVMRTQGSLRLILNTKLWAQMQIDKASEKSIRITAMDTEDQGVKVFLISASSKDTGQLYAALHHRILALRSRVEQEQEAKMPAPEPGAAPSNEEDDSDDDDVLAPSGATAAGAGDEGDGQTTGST
Chain of UniProt Q6NW40 (Q6NW40 whole entry): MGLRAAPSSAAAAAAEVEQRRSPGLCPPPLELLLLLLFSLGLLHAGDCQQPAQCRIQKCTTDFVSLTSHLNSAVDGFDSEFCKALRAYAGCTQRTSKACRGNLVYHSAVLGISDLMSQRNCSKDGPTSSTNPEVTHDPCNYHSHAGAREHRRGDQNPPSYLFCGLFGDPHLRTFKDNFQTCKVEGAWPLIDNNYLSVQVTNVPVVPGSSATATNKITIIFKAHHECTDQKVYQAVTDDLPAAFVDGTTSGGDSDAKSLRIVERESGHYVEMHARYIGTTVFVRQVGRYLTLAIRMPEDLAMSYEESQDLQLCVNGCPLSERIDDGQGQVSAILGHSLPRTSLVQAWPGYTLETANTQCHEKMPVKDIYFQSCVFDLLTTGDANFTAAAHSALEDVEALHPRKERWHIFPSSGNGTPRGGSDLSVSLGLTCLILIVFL
Chain of UniProt Q15276 (Q15276 whole entry, looked up): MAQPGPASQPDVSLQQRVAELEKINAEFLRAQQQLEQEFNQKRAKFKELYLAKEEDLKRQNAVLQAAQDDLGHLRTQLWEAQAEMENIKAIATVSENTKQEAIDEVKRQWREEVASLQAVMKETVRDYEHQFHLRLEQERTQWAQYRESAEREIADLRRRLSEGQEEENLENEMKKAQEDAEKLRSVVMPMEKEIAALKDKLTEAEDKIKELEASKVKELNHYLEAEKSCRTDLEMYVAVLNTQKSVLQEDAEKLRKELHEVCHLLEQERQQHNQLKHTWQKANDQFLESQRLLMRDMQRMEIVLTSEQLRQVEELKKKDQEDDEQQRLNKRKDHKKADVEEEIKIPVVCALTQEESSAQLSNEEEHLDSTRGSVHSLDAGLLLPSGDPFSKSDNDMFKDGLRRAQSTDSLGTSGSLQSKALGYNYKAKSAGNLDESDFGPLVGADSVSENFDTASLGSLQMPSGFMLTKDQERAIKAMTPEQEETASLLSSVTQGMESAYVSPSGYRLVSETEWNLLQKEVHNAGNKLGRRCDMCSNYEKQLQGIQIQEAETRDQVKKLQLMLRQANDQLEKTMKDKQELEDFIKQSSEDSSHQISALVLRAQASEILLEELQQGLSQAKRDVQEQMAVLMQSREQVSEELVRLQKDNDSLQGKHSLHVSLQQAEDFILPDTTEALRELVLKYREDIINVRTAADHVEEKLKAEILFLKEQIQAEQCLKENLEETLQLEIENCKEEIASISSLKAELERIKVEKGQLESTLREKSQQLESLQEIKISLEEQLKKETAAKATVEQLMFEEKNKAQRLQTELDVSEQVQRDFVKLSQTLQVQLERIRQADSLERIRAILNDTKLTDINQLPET
Chain of UniProt Q05209 (Q05209 whole entry, looked up): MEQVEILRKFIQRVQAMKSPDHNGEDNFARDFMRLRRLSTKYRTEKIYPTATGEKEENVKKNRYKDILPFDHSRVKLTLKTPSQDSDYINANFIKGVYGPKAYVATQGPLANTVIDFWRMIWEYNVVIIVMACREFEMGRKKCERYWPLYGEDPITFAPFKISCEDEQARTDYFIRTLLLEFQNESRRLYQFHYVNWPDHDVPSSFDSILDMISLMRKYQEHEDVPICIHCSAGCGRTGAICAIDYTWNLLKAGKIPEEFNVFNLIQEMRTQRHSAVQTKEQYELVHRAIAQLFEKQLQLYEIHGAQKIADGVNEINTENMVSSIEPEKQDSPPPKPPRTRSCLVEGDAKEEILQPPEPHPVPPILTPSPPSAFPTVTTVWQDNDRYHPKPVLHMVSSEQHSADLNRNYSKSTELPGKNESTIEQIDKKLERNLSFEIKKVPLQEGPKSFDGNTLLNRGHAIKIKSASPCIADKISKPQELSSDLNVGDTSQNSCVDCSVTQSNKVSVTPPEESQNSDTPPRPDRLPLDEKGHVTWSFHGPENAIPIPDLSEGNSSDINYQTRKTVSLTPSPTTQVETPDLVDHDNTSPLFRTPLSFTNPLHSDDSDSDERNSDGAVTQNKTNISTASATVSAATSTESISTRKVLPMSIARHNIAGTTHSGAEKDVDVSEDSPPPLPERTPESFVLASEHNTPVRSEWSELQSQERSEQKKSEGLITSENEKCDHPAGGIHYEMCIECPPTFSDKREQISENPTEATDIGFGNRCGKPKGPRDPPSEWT
Chain of UniProt Q9UJ41 (Q9UJ41 whole entry, looked up): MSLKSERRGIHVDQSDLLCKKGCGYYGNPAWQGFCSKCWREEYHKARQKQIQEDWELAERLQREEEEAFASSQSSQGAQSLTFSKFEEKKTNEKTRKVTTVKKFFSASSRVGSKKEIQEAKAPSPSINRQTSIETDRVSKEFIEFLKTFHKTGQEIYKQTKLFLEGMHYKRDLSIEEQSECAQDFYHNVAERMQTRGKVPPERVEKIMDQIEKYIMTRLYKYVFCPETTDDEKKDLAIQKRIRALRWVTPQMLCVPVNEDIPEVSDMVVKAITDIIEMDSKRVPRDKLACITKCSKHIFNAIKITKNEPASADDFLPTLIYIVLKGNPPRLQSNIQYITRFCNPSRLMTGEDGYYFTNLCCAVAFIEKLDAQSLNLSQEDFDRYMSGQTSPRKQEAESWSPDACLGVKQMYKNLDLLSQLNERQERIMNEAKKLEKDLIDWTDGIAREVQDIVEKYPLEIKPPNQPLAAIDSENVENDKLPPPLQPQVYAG
Chain of UniProt Q9UBS8 (Q9UBS8 whole entry, looked up): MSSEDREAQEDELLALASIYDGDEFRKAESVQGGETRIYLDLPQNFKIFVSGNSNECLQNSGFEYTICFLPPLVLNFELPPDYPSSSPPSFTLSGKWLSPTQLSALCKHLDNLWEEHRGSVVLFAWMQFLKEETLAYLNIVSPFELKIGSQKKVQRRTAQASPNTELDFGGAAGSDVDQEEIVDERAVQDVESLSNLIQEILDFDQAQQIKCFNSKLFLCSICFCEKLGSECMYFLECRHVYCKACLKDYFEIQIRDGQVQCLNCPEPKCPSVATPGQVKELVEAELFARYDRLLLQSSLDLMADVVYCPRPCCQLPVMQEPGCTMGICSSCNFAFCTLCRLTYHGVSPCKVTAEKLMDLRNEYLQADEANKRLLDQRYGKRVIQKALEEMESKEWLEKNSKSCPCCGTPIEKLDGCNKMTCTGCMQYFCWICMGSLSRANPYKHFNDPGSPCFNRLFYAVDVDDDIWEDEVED

Target	probe-labelled cysteine peptide fold change (10 µM)	probe-labelled cysteine peptide fold change (50 µM)
RAB3GAP1_Q15042_783_HLLPCVIHAAVLK (UniProt Q15042)	-0.107	-0.00935
RPL30_P62888_52_LVILANNCPALR (UniProt P62888)	0.0216	0.142
RANBP2_P49792_3221_ITITECGQI (UniProt P49792)	-0.127	0.249
RGMB_Q6NW40_226_ITIIFKAHHECTDQK (UniProt Q6NW40)	-0.5	-0.619
RBM4B_Q9BQ04_31_VLECDIIK<|>RBM4_Q9BWF3_31_VLECDIIK (UniProt Q9BWF3+Q9BQ04)	-0.00323	-0.0431
RNF14_Q9UBS8_350_LTYHGVSPCK (UniProt Q9UBS8)	0.114	0.116
RAB3GAP1_Q15042_873_FVSCLLEQPEVLVTGAGR (UniProt Q15042)	0.274	0.33
RABEP1_Q15276_350_IPVVCALTQEESSAQLSNEEEHLDSTR (UniProt Q15276)	-0.0072	-0.0899
PTPN12_Q05209_343_SCLVEGDAK (UniProt Q05209)	0.155	-0.0495
RANBP3_Q9H6Z4_406_VEVITGEEAESNVLQMQCK (UniProt Q9H6Z4)	0.0311	0.26
RAP1A_P62834_118_DTEDVPMILVGNKCDLEDERVVGK (UniProt P62834)	-0.603	-0.364
RASAL3_Q86YV0_447_LCGALEPALPAQAK (UniProt Q86YV0)	0.119	0.0549
RHOG_P84095_105_WHPEVCHHCPDVPILLVGTKK (UniProt P84095)	-0.292	-0.278
RABGEF1_Q9UJ41_359_RDLSIEEQSECAQDFYHNVAER (UniProt Q9UJ41)	0.648	-0.0585
